Shn3 inh set2 – reduction of Shn3 3'UTR firefly luciferase signal, primary screen, Schnurri-3 inhibitor project, cell-based, Clone20 osteoblasts, set 2. inhibition, % at 12.5 µM. hit rate 0.52% among 360,000. Clone20 osteoblast Shn3 3'UTR firefly luciferase, 24 h;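 active = mean inhibition of at least 75% with every replicate also reaching 75%; inconclusive = mean inhibition at least 75% but some replicate below; inactive = mean inhibition below 75%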;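 note: 0% = median of neutral control wells and 100% = pilot-screen positive control compound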
CSC inhib – cancer stem cell viability inhibitors, primary screen, luminescence | AID 2717, 2010 | hit rate 1.1% among 300,000 | inhibition, % at 7.5 µM | cancer stem cell-like cells viability; in the data active = inhibition above about 75%; inconclusive = no clear call, values can overlap the other calls; tested in HMLE shEcad cells
Mdm2 MdmX PPI – inhibitors of human Mdm2-MdmX association, primary screen, cell-based, luminescence, split luciferase, SaOS-2, uHTS. Protein Mdm4 (Homo sapiens) + E3 ubiquitin-protein ligase Mdm2 (Homo sapiens), …. inhibition, % at 8 µM. SaOS-2 split-luciferase Mdm2/MdmX complementation. hit rate 3% among 330,000;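 active = inhibition of at least 50% at 8 µM in the primary screen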
Target sequence (O15151 whole entry, looked up): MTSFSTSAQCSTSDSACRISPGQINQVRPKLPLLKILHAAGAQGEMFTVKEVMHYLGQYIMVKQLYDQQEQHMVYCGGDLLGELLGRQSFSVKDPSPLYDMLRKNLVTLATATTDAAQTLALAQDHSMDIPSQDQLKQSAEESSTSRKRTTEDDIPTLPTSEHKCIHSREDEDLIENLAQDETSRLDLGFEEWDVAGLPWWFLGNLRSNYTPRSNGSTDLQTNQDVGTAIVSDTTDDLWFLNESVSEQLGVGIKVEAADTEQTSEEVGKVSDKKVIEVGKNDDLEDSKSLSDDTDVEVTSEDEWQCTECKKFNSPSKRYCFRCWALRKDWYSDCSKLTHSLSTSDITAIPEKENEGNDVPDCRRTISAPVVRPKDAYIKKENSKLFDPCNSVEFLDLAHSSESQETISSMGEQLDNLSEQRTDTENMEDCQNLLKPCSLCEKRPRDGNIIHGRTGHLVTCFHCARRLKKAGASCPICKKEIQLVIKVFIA
Target sequence (Q00987 whole entry, looked up): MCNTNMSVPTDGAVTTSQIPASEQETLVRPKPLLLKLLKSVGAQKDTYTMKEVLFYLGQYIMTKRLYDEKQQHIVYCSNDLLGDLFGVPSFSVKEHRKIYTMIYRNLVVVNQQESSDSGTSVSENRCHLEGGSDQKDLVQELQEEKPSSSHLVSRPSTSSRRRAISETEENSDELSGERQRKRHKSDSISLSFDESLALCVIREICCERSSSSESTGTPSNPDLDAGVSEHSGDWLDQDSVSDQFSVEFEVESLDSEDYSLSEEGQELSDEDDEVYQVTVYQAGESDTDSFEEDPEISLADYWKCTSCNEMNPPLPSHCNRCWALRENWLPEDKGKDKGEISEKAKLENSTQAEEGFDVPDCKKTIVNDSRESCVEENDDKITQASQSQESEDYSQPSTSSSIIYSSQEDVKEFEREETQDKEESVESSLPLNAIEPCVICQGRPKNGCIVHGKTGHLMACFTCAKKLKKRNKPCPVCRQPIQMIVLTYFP
PAX8 reporter – inhibitors of PAX8-driven TPO luciferase reporter, primary screen, RMG-I cells, single concentration. hit rate 1.2% among 360,000. AID 652154, 2013. SteadyGlo, 24 h. inhibition, % at 12.6 µM;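 active = mean replicate inhibition at least 60% with every replicate also reaching 60%; inconclusive = only one of the two criteria is met; inactive = mean below 60% and not all replicates reaching 60%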;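 note: luciferase light reporting Pax8 driven TPO promoter activity; plate controls were median of neutral control wells for no effect and mitoxantrone controls for full effect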
Gli-Sufu block – Gli-Sufu pathway antagonists, primary screen, luciferase luminescence, Sufu-KO-LIGHT cells, uHTS | Sufu-KO-LIGHT fibroblasts, Gli luciferase reporter luminescence | inhibition, % at 5 µM | hit rate 0.74% among 340,000;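 active = inhibition above about 55%, limit read from the data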;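 note: 0% = DMSO-treated cells and 100% = wells with medium but no cells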
Beta cell apopt – inhibitors of cytokine-induced beta cell apoptosis, primary screen, luminescence; INS-1E cytokine-induced death, ATP luminescence, 48 h; percent of positive-control rescue, neutral wells zero; protection from apoptosis, % (no concentration beside the values); hit rate 0.8% among 300,000;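 active = Every replicate reaches about 75%, or at least half do and their mean reaches it too, limit read from the data; inconclusive = At least half of replicates reach the limit but their mean does not; inactive = Under half of replicates reach the limit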;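 note: 0% = cytokine-treated negative control wells and 100% = positive control rescue; higher means more ATP so stronger rescue from cytokine killing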
Starred values were filed as active, the others as inactive; u = inconclusive; x = no result given. The list is not random: actives were taken first. Their share in the collection is about 4%.

SMILES	Shn3 inh set2	CSC inhib	Mdm2 MdmX PPI	PAX8 reporter	Gli-Sufu block	Beta cell apopt
C[C@H]1CN([C@@H](C)CO)C(=O)c2cc(NC(=O)CCC(F)(F)F)ccc2O[C@@H]1CN(C)C(=O)Nc1ccc(F)cc1	x	x	x	-12	x	x
Cn1c(C(=O)NCCC2=CCCCC2)cc2c(=O)n3ccccc3nc21	-69	-11	1	x	-53	-7
O=C(c1cccnc1)N1C[C@H]2[C@@H](c3ccccc31)[C@@H](CO)N2C(=O)C1CCOCC1	x	x	x	26	x	x
O=C1c2ccccc2-c2nnc(-c3ccc(O)cc3)cc21	-10	33	-64	-87	-61	6
O=C(O)c1ccc2nc(-c3ccccc3)sc2c1	20	1	-136	74*	-57	-6
CC(=O)OC1CCC2(C)C(CCC3C4CC=C(C(C)=O)C4(C)OC(=O)CC32)C1 (stereo not drawn)	u	x	x	100*	x	x
O=C(NC1CCN(Cc2ccccc2)CC1)C1CCN(S(=O)(=O)c2cccc3cccnc23)CC1	-22	-8	25	18	-15	x
CCCN(C)C[C@@H]1Oc2ncc(-c3ccccc3)cc2C(=O)N([C@H](C)CO)C[C@H]1C	x	x	x	6	x	x
O=C(Nc1ccc(F)c(F)c1)c1ccc(F)c(S(=O)(=O)N2CCC3(CC2)OCCO3)c1	84*	-5	7	23	23	11
CCOc1ccccc1C1C(C(=O)OC)=C(N)OC2=C1C(=O)CCC2 (stereo not drawn)	7	x	-18	x	-2	x
C=C(CN(C)C)C(=O)c1cc(C)ccc1C	95*	x	x	52	11	x
COc1cc([N+](=O)[O-])cc(/C=N/NC(=O)c2cc(-c3ccccc3)nc3ccccc23)c1O	9	56	35	47	2	79*
COc1ccc2c3c(n(C)c2c1)[C@H](CO)N(C(=O)NC(C)C)CC31CCN(Cc2nccs2)CC1	x	x	x	-26	x	x
c1ccc(-c2nc(NCC3CCCO3)c3ccccc3n2)nc1 (stereo not drawn)	25	-6	13	x	14	115*
O=C(c1ccc(F)cc1)N1C[C@@H]2N[C@H](C1)C2c1ccc(-c2cncnc2)cc1 (stereo partly drawn)	x	x	x	4	x	x
C[C@H](CO)N1C[C@H](C)[C@@H](CN(C)CC2CCCCC2)Oc2c(NC(=O)CCCCCC(=O)Nc3ccccc3N)cccc2C1=O	x	x	x	81*	x	x
CCCC(=O)NC(c1ccco1)c1cc([N+](=O)[O-])c2cccnc2c1O (stereo not drawn)	1	77*	45	14	-3	-8
C[C@@H]1CN([C@H](C)CO)C(=O)c2cccc(NC(=O)C3CCOCC3)c2O[C@H]1CN(C)Cc1ccc(Oc2ccccc2)cc1	x	x	x	43	x	x
COc1ccc(S(=O)(=O)N2CCCCN3[C@H](CO)[C@H](c4ccc(C5=CCCC5)cc4)[C@H]3C2)cc1	x	x	x	5	x	x
Cc1cc(Cl)c(S(=O)(=O)N2CCN(c3ccc(F)cc3)CC2)cc1OCC(=O)NC1CCCCC1	u	3	18	-1	58*	103*
CO[C@@H]1CN(C)C(=O)c2ccc(NC(=O)C3CC3)cc2OC[C@H](C)N(CC2CC2)C[C@@H]1C	x	x	x	-6	x	x
Cc1cc(/C=C(\C#N)c2nc3ccccc3[nH]2)c(C)n1C	-14	1	-15	-157	-80	2
Cc1ccc(S(=O)(=O)N(C)C[C@@H]2OCCCC[C@H](C)Oc3ccc(NS(=O)(=O)c4ccc(F)cc4)cc3C(=O)N([C@H](C)CO)C[C@@H]2C)cc1	x	x	x	70*	x	x
CC(C)C[C@H]1CNC(=S)N1C[C@H]1CCCN1C[C@H](Cc1ccc(O)cc1)N1C[C@H](Cc2ccc(O)cc2)N(CC2CCCCCC2)C1=S	5	x	x	73*	x	x
Cc1noc(C)c1S(=O)(=O)Nc1ccc2c(c1)C(=O)N([C@@H](C)CO)C[C@@H](C)[C@@H](CN(C)Cc1ccc(C(F)(F)F)cc1)OCCCC[C@H](C)O2	x	x	x	68*	x	x
SMILES	Shn3 inh set2	CSC inhib	Mdm2 MdmX PPI	PAX8 reporter	Gli-Sufu block	Beta cell apopt
COc1cc(CNc2ccccc2SC)cc(OC)c1OC	54	-7	38	x	9	-1
O=C(C[C@@H]1C[C@H]2c3cc(NC(=O)C4CCC4)ccc3O[C@H]2[C@@H](CO)O1)NCc1ccc(Cl)cc1	x	x	x	-3	x	x
C[C@H]1CN([C@@H](C)CO)C(=O)Cc2cc(NC(=O)CCCCCC(=O)Nc3ccccc3N)ccc2O[C@H]1CN(C)Cc1ccncc1	x	x	x	-14	x	x
Cc1cc(C)c2sc(NC(=O)c3ccc([N+](=O)[O-])o3)nc2c1	-17	92*	17	-12	-10	3
O=C(c1ccc2c(c1)OCO2)N1CC(=O)N2[C@H](CO)[C@H](c3ccc(C#CC4CCCC4)cc3)[C@H]2C1	x	x	x	-6	x	x
O=S(=O)(N[C@H]1C[C@@H](NS(=O)(=O)OCC(Cl)(Cl)Cl)C2CCCCC21)OCC(Cl)(Cl)Cl (stereo partly drawn)	36	76*	x	-6	1	3
Cc1cc([N+](=O)[O-])ccc1NC(=O)c1ccco1	-23	1	10	-7	-14	0
COc1cccc(-c2cn(CC[C@H]3CC[C@H](NC(=O)CN(C)C)[C@@H](CO)O3)nn2)c1	x	x	x	1	x	x
Cc1cccc(NC(=O)Cn2c(/C=C/c3ccccc3)nc3ccccc32)c1	-48	14	-40	-62	-28	80*
CCn1c(O)c(/C=C2\C=NN=C2c2ccccc2)sc1=S	-5	17	49	8	4	-6
C[C@@H]1CCCCO[C@H](CN(C)S(=O)(=O)c2ccc(F)cc2)[C@@H](C)CN([C@@H](C)CO)C(=O)c2cc(NC(=O)Nc3ccc(C(F)(F)F)cc3)ccc2O1	x	x	x	65*	x	x
Cn1nccc1C(=O)NC1CCCc2c1cnn2-c1ccc(C(C)(C)C)cc1 (stereo not drawn)	75	-6	20	19	76*	116*
COC(=O)[C@@H](Cc1ccccc1)N(Cc1ccccc1)S(=O)(=O)N(Cc1ccccc1)[C@H](Cc1ccccc1)C(=O)OC	71	26	34	20	18	119*
C[C@H](CO)N1C[C@H](C)[C@H](CN(C)Cc2ccncc2)Oc2ncc(C#CCC3CCCC3)cc2C1=O	x	x	x	13	x	x
COc1cccc(S(=O)(=O)N(C)C[C@H]2OCc3ccccc3-c3c(n(C)c4ccccc34)C(=O)N([C@H](C)CO)C[C@H]2C)c1	x	x	x	86*	x	x
C[C@@H]1CN([C@@H](C)CO)C(=O)c2cc(NC(=O)CCC(F)(F)F)ccc2O[C@@H](C)CCCCO[C@@H]1CN(C)Cc1ccccc1	x	x	x	-21	x	x
C[C@H](CO)N1C[C@H](C)[C@@H](CN(C)Cc2ccc(Cl)c(Cl)c2)Oc2ccc(NC(=O)Nc3ccc(F)cc3)cc2CC1=O	x	x	x	84*	x	x
C[C@H](CO)N1C[C@H](C)[C@H](CN(C)C(=O)Nc2ccc3c(c2)OCO3)Oc2ccc(NC(=O)NC3CCCCC3)cc2C1=O	x	x	x	-6	x	x
CCCc1ccc(C(=O)NNc2cc(Cl)ccc2Cl)cc1	90*	-2	34	-17	36	42
O=C1C=C(c2c(O)ccc3ccccc23)c2ccccc2C1=O	96*	x	x	83*	2	x
CC(C)C(=O)Nc1cccc(S(=O)(=O)NC2=NCCC2)c1	-50	x	x	-26	x	x
C[C@H](CO)N1C[C@H](C)[C@@H](CN(C)S(=O)(=O)c2ccc(Cl)cc2)Oc2ccc(NC(=O)Nc3ccccc3)cc2C1=O	x	x	x	2	x	x
